Measured values from the supplement of paper PMC6992640.
± gives the standard deviation of the averaged measurements.

How the values were obtained:
Assay in all cases: cell viability (% of vehicle); higher = less cytotoxic
[1] = test system: HCI01 (cells of a triple-negative basal-like breast cancer xenograft); conditions: 1 µM; 72 h
[2] = test system: UCD52 (cells of a triple-negative basal-like breast cancer xenograft); conditions: 1 µM; 72 h
[3] = test system: WHIM2 (cells of a triple-negative basal-like breast cancer xenograft); conditions: 1 µM; 72 h
[4] = test system: WHIM30 (cells of a triple-negative basal-like breast cancer xenograft); conditions: 1 µM; 72 h
[5] = test system: HCI01; conditions: 10 µM; 72 h
[6] = test system: HCI03 (cells of an ER-positive luminal breast cancer xenograft); conditions: 10 µM; 72 h
[7] = test system: HCI09 (cells of a triple-negative luminal androgen receptor type breast cancer xenograft); conditions: 10 µM; 72 h
[8] = test system: HCI11 (cells of an ER-positive luminal breast cancer xenograft); conditions: 10 µM; 72 h
[9] = test system: HCI13 (cells of an ER-positive luminal breast cancer xenograft); conditions: 10 µM; 72 h
[10] = test system: HCI16 (cells of a triple-negative basal-like breast cancer xenograft); conditions: 10 µM; 72 h
[11] = test system: UCD52; conditions: 10 µM; 72 h
[12] = test system: WHIM2; conditions: 10 µM; 72 h
[13] = test system: WHIM30; conditions: 10 µM; 72 h

SMILES | cell viability [1] | cell viability [2] | cell viability [3] | cell viability [4] | cell viability [5] | cell viability [6] | cell viability [7] | cell viability [8] | cell viability [9] | cell viability [10] | cell viability [11] | cell viability [12] | cell viability [13]
CSc1ccc2c(c1)N(CCC1CCCCN1C)c1ccccc1S2.Cl (stereo not given) [Thioridazine HCl] | 87 | 82.5 | 92.4 | 84.7 | 44.9 ± 9.3 | 52.1 | 26.4 ± 1.2 | 88.4 | 55.6 ± 3.4 | 41.4 | 36.8 ± 0.53 | 42.2 ± 10 | 61.9 ± 3.6
CC(C)(C)c1ccc(C(O)CCCN2CCC(C(O)(c3ccccc3)c3ccccc3)CC2)cc1 (stereo not given) [Terfenadine] | 89 | 79.9 | 81.1 | 73.1 | 34.4 ± 5.2 | 38.1 | 30.4 ± 2.9 | 55.3 | 48.3 ± 4.8 | 45.8 | 35.1 ± 4 | 42 ± 2.8 | 29.6 ± 3.5
CC(=O)c1cc2c(o1)C(=O)c1ccccc1C2=O [Napabucasin] | 30.1 | 29.6 | 50.3 | 33.9 | 54.9 ± 23 | 54.2 | 29.1 ± 9.1 | 21.8 | 46.9 ± 9.2 | 58.7 | 40.3 ± 7.5 | 72.4 ± 12 | 45.1 ± 7.3
COc1ccccc1OCCNCC(O)COc1cccc2[nH]c3ccccc3c12 (stereo not given) [Carvedilol] | 92.5 | 99.9 | 91.3 | 111 | 97.88 ± 0.3 | 69.9 | 75.9 ± 8.1 | 88.7 | 123.82 ± 0.064 | 127 | 44 ± 1.3 | 46.1 ± 3.3 | 102.1 ± 0.59
COC(=O)NC(C(=O)N1CCCC1c1ncc(-c2ccc(-c3ccc(-c4cnc(C5CCCN5C(=O)C(NC(=O)OC)C(C)C)[nH]4)cc3)cc2)[nH]1)C(C)C (stereo not given) | 85.1 | 82.6 | 93.7 | 82.8 | 79.8 ± 2.9 | 99.6 | 42.7 ± 35 | 72.6 | 131 ± 110 | 87.2 | 62.3 ± 1.2 | 58.8 ± 6.8 | 102 ± 11
Clc1ccc(C(Cn2ccnc2)OCc2ccc(Sc3ccccc3)cc2)c(Cl)c1.O=[N+]([O-])O (stereo not given) [Fenticonazole Nitrate] | 89.6 | 92.5 | 107 | 91.5 | 40.8 ± 0.92 | 96.9 | 19.2 ± 2.4 | 74.8 | 44.74 ± 0.32 | 105 | 59.12 ± 0.32 | 40.7 ± 11 | 91.8 ± 8.3
CNC(=O)c1cc(Oc2ccc(NC(=O)Nc3ccc(Cl)c(C(F)(F)F)c3)cc2)ccn1.Cc1ccc(S(=O)(=O)O)cc1 [Sorafenib Tosylate] | 90.6 | 74.5 | 81.7 | 65.2 | 22 ± 0.23 | 65.5 | 14.6 ± 7 | 63.9 | 55.5 ± 31 | 45.9 | 82.6 ± 1 | 32.2 ± 0.44 | 41.9 ± 18
CN(C)c1ccc(C(=C2C=CC(=[N+](C)C)C=C2)c2ccc(N(C)C)cc2)cc1.[Cl-] [Crystal Violet] | 74.7 | 61.1 | 51.2 | 40.8 | 28.8 ± 4.1 | 48.9 | 26.9 ± 4.8 | 28.1 | 24.73 ± 0.16 | 56.7 | 29.6 ± 3.3 | 46.7 ± 15 | 36.8 ± 2.2
Clc1ccc(CSC(Cn2ccnc2)c2ccc(Cl)cc2Cl)cc1.O=[N+]([O-])O (stereo not given) [Sulconazole Nitrate] | 95.2 | 96.5 | 108 | 92.9 | 28.4 ± 6.5 | 77.3 | 24.5 ± 2.6 | 78.3 | 40.1 ± 3 | 74.1 | 35.2 ± 2.8 | 34.9 ± 8.5 | 119 ± 0.69
CC(C)c1nc(CN(C)C(=O)NC(C(=O)NC(Cc2ccccc2)CC(O)C(Cc2ccccc2)NC(=O)OCc2cncs2)C(C)C)cs1 (stereo not given) [Ritonavir] | 88.2 | 82.1 | 88.4 | 91.1 | 72 ± 3.7 | 98 | 48.2 ± 0.57 | 83.6 | 57.8 ± 3.3 | 96.1 | 41.5 ± 0.54 | 62.6 ± 2.7 | 82 ± 16
O=C(C=Cn1cnc(-c2cc(C(F)(F)F)cc(C(F)(F)F)c2)n1)NNc1cnccn1 | 67.4 | 59.5 | 66.1 | 41.8 | 41.9 ± 24 | 41 | 31.5 ± 14 | 92.7 | 35.4 ± 2.5 | 73.2 | 80.1 ± 1.8 | 70.94 ± 0.096 | 46.7 ± 0.48
COc1cc2nccc(Oc3ccc(NC(=O)NC4CC4)c(Cl)c3)c2cc1C(N)=O [Lenvatinib (E7080)] | 89.1 | 56.2 | 83 | 94.1 | 94.2 ± 28 | 70.5 | 79.8 ± 7.3 | 48.6 | 44.8 ± 3.3 | 61.4 | 57.8 ± 6.3 | 64 ± 21 | 48.1 ± 2
CCN(CC)CCCC(C)Nc1ccnc2cc(Cl)ccc12.O=P(O)(O)O.O=P(O)(O)O (stereo not given) [Chloroquine diphosphate] | 88.7 | 68.5 | 77.4 | 81.2 | 75.4 ± 4.4 | 93.1 | 95.5 ± 18 | 88.4 | 142 ± 20 | 102 | 72.7 ± 0.86 | 71.2 ± 17 | 74.46 ± 0.26
COc1cc2ncnc(Nc3ccc(F)c(Cl)c3)c2cc1NC(=O)C=CCN1CCCCC1 | 70.8 | 40 | 43.9 | 54.6 | 34.5 ± 3.5 | 49.8 | 22.3 ± 1.4 | 57 | 24.6 ± 15 | 55.1 | 29.7 ± 2.9 | 43.9 ± 9.3 | 47.4 ± 1.6
CCCCCCCCc1ccc(CCC(N)(CO)CO)cc1.Cl [Fingolimod (FTY720)] | 97.7 | 87.9 | 92.2 | 84.3 | 28.9 ± 5.8 | 53.9 | 18.8 ± 3.1 | 33.8 | 52.3 ± 9.9 | 49.1 | 25.6 ± 1.3 | 77.9 ± 3.2 | 82.5 ± 15
